# In all, about 330,000 compounds went through this assay and about 7,700 (2.3%) were called active. Roughly 26% stayed inconclusive and do not appear here. For the sample, actives were picked, then their nearest neighbours and some compounds at random. A number with no mark means an inactive call. Calls follow the shape of the dose curve; as a rule, active = well fitted inhibition curve with a large enough effect; inconclusive = small, poorly fitted or top-dose-only effect, or effect the other way; inactive = flat fitted curve, though single readings scatter.
# Assay: qHTS screen for small molecules that inhibit ELG1-dependent DNA repair in human embryonic kidney (HEK293T) cells expressing luciferase-tagged ELG1; also: nearly all actives have a fitted effect of over 55% in size
# Conditions: HEK293T ELG1-luciferase reporter, luminescence, 16 h, DNA damage induced by 5-fluorouridine; series mostly up to 46.1 µM; activity change, negative = inhibition: at the top concentration
# From the text: NIH Molecular Libraries Probe Production Network [MLPCN] NIH Chemical Genomics Center [NCGC] MLPCN Grant: 1 R03 MH092164-01 Assay Provider: Kyungjae Myung, NHGRI, NIH Keywords: MLPCN, qHTS, NCGC, genotoxicity, cancer Assay Overview: Cancer cells divide rapidly compared to normal cells in the body. During cell division, cancer cells need to duplicate their genome by DNA replication. The failure of genome duplication leads to cancer cells' death. Therefore, inhibitors of DNA replication could specifically kill cancer cells. Based on this concept, many chemotherapeutic agents were developed and have been used to treat cancer patients. However, there are a limited number of agents available in the clinical setting, and some of those that do exist have low efficacy and severe side effects. Therefore, if we can find the compounds that effectively block DNA replication either by directly damaging DNA or by inhibiting other cellular mechanisms, the options for cancer treatment will be broadened. With this in mind, we developed a quantitative high-throughput ELG1-luciferase reporter gene assay. Small molecules that specifically block ELG1 function in response to DNA damage can be identified by monitoring the suppression of luciferase activity. Since ELG1 defines a pathway for repairing DNA damage, agents blocking ELG1 function can be used to sensitize cancer cells to chemotherapeutic agents whose mechanism of action involves the induction of DNA damage.
# Assay Protocol Summary: For genotoxicity screening, 2,000 cells in 4 uL/well were dispensed into white, solid-bottom 1536-well plates using a solenoid-based dispenser. Following transfer of 1 uL 5-Fluorouridine and 23 nL compound or DMSO vehicle by a pin tool, the plates were incubated 16 hr at 37 °C and 5% CO2. 5 ul ONE-Glo (Promega) was then added to each plate and following a 30 min incubation at room temperature, luciferase activity was quantified on a ViewLux CCD-based plate reader.
# % is scaled to controls: 0 for no effect and ±100 for the full control effect; potency is read from the fitted curve at half-maximal effect.
Compound,Potency,"activity change, negative = inhibition [%]"
COc1ccc2c(CN3CCN(S(=O)(=O)c4cccs4)CC3)cc(=O)oc2c1,23.1 µM (active),–
O=C(O)CCCn1c(=O)c2cccn2c2ccc(F)cc21,–,13.5
O=C(CN1CCN(c2ccccn2)CC1)Nc1ccc(Br)cc1,–,4.68
Cc1ccc(C(=O)NNC(=O)CSc2nnc3ccccn23)cc1,–,15
Cc1cc(N/N=C/c2ccccc2F)c2ccccc2n1,–,4.96
CC(=O)N1CCOc2ccc(S(=O)(=O)N3CCN(c4cccc(C(F)(F)F)c4)CC3)cc21,–,-16.8
CCCc1nc2c([nH]1)C(c1cccnc1)C(C#N)=C(N)O2 (centres undefined),–,2.12
COc1ccc(CNC(=O)C(c2ccc(O)cc2)N(Cc2ccco2)C(=O)c2snc(C(N)=O)c2N)cc1 (centres undefined),6.51 µM (active),–
Cc1cc(N2CCCC2)ccc1NC(=O)COc1ccc(Cl)cc1,–,-10.8
Cc1ccccc1-c1n[nH]c(=S)n1C,–,5.07
COc1ccc(S(=O)(=O)Nc2ccc3oc(C)c(C(C)=O)c3c2)cc1,2.59 µM (active),–
CCOc1cccc(/C=N/NC(=S)NCCN2CCOCC2)c1O,13 µM (active),–
CCCn1nc(C(=O)NNC(=O)CCOc2ccccc2OCC)c2ccccc2c1=O,–,-22.5
O=C1COc2ccc(C(=O)CSc3ccc(Br)cc3)cc2N1,–,-17
COc1ccc(OCCCON2C(=O)c3ccccc3C2=O)cc1,–,22.7
CC(CC(=O)Nc1cc(C(F)(F)F)ccc1Cl)c1ccccc1 (centres undefined),–,-11.4
COc1ccc(C(=O)COC(=O)c2ccc([N+](=O)[O-])s2)cc1OC,–,12.6
CC1CCCCC12NC(=O)N(CC(=O)OCc1c(F)cccc1Cl)C2=O (centres undefined),–,-1.13
COc1cccc(N(CC(=O)NC2CCCCCC2)S(=O)(=O)c2ccccc2)c1,–,8.34
COc1cc(CN2CCN(Cc3ccc(C)cc3)CC2)c([N+](=O)[O-])cc1OC,20.6 µM (active),–
CC(C)n1ncc2c(C(=O)NCc3ccccc3CN(C)C)cc(C3CC3)nc21,–,-11.2
O=C(Nc1ccccc1N1CCOCC1)c1ccc(OCc2cscn2)cc1,–,-20.9
N#Cc1ccccc1S(=O)(=O)N1CCN(Cc2c(O)ccc3ccccc23)CC1,–,-3.58
COc1ccc(C(=O)NC2CC2)cc1OC1CCN(C/C=C/c2ccccc2)CC1,–,-8.27
Cc1nn(CC(=O)N2CCCCC2)c(=O)c2nn(-c3ccccc3)c(C)c12,–,-1

Compound,Potency,"activity change, negative = inhibition [%]"
CN(C)CCNC(=O)Cc1ccc([N+](=O)[O-])cc1,–,15.5
CC(C)(C)c1cc(C(=O)N/N=C/c2ccc([N+](=O)[O-])s2)n[nH]1,5.17 µM (active),–
O=C1OC[C@@H]2CCCN2C(=O)[C@H](CC(=O)N(CCO)Cc2ccccc2)C/C=C\CC[C@@H]1Cc1ccc(F)cc1,–,7.5
CCC(C)n1c(-c2cc(OC)c(OC)c(OC)c2)nc2nc3ccccc3nc21 (centres undefined),14.6 µM (active),–
C=CCC[C@H](Cc1ccc(F)cc1)C(=O)OC[C@@H](NC(=O)[C@@H](CC=C)CC(=O)N[C@H](CO)Cc1ccccc1)C(C)(C)C,–,0
COc1ccc(CN(C)C(=O)c2cc(-c3ccc(C)cc3C)nc3ccccc23)c(OC)c1OC,8.2 µM (active),–
O=C(C(NS(=O)(=O)c1cccc2nsnc12)c1ccccc1)N1CCN(c2ccccn2)CC1 (centres undefined),–,-14.9
O=C1CC2(CC(c3ccc(Cl)cc3)=NO2)C(=O)N1c1ccccc1 (centres undefined),–,-2.34
CC(CCc1ccccc1)NC(=O)c1cnc(Cl)c(Cl)c1 (centres undefined),–,-6.26
Cn1c(=O)c2c(nc(NCCc3ccccc3)n2Cc2ccccc2)n(C)c1=O,23.1 µM (active),–
CC1Cc2ccccc2N1S(=O)(=O)c1cccc(C(=O)NCC(c2ccco2)N2CCCC2)c1 (centres undefined),–,1.24
O=C(CNC(=O)c1n[nH]c2ccccc12)Nc1cc(Cl)ccc1Cl,–,2.2
CCOc1ccc(CN2CCN(Cc3c[nH]c4ccccc34)CC2)cc1,13 µM (active),–
Cc1cccc(C(=O)NCC(=O)OCC(=O)N2CC3(C)CC2CC(C)(C)C3)c1 (centres undefined),–,6.11
Cc1ccc(CNC(=O)c2cc(-c3ccccc3C)n(CC3CC(c4cccc([N+](=O)[O-])c4)=NO3)n2)cc1 (centres undefined),–,-6.87
COc1ccccc1N1CCN(C(=O)c2ccc(NC3=NC4CS(=O)(=O)CC4S3)cc2)CC1 (centres undefined),–,7.13
COC(=O)[C@]1(Cc2ccccc2)N[C@H](CN(C)S(=O)(=O)c2ccc(F)cc2)[C@@H]2C(=O)N(Cc3ccccc3)C(=O)[C@@H]21,–,-21.5
Cc1ccc(S(=O)(=O)NCC2CCC(C(=O)N3CCOCC3)CC2)cc1 (centres undefined),–,12.9
CN1CCN(C(c2cc3cc4c(cc3[nH]c2=O)OCCO4)c2nnnn2C2CCCC2)CC1 (centres undefined),–,0.478
Cc1cn(COC/C=C/c2ccccc2)c(=O)[nH]c1=O,–,9.83
O=C(c1ccccc1)N1N=C(c2ccccc2O)CC1c1ccc(Br)cc1 (centres undefined),–,-16.7
COc1ccc(C(=O)NCc2nnc(SCC(=O)NC3=NCCS3)n2C)cc1,–,-4.54
CN(c1ccccc1)S(=O)(=O)c1ccc(Cl)c(C(=O)OCC(=O)NCc2ccco2)c1,–,10.8
COc1ccc(Cl)cc1NC(=O)COC(=O)c1ccc(Br)o1,–,22.8
